These results are taken from PubChem BioAssay AID1347383 (Zoeller Lab, School of Medicine, Boston University, 2020).

Molecules are shown by their SMILES. Activity calls are given as the source filed them.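 How the source made its calls: active means cell survival after UV exposure 2 SD above solvent-only control wells at 10 µM, confirmed on one or two repeats; inactive means the rest.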

This test is described as follows: protection of CHO cells from pyrene-fatty acid UV killing, primary screen, phospholipid biosynthesis inhibitor project, ZR-82 cells, Analyticon library, screen 2 (AID 1347383).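 Further: survival reflects blocked phospholipid synthesis cutting uptake of the phototoxic fatty acid; compound and fatty acid exposure 3 h then viability read next day.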 The settings on record: ZR-82 CHO cells, CellTiter Blue, at 10 µM; peroxisome-deficient CHO-K1 variant, with DGAT-1, DGAT-2 and ACAT inhibitors unless noted.
On to `CC[C@H]1CN2CC[C@H]1C[C@@H]2[C@@H](O)c1ccnc2ccc(OC)cc12`, for which the result was inactive.

For the compound `C=C(C)[C@H]1CCC(C)=C[C@@H]1c1c(O)cc(CCCCC)cc1O`, the compound was classed as inactive.

For the compound `C[C@]12CC[C@@H](O[C@@H]3O[C@H](CO)[C@@H](O)[C@H](O)[C@H]3O)C[C@@]1(O)CCC1C2CC[C@]2(C)[C@@H](C3=CC(=O)OC3)CC[C@]12O` (stereo not given in full), the call was inactive.

Consider `COc1ccc(/C=C/c2cc(O)cc(O)c2)cc1`, for which the outcome was “inactive [setting not given]”.

In the case of `Oc1cc(O)cc(/C=C/c2ccc(O)cc2O)c1`, the outcome was inactive.

Consider `C=C1C(=O)CC2OC2(C)CC2OC(=O)C(=C)C2C(O)C1OC(=O)/C(C)=C\C` (stereo not given), for which the call was inactive.

For the compound `CC(=O)NCCc1c[nH]c2ccccc12`, the outcome was “inactive [setting not given]”.

Regarding `C=CC1C[N+]2([O-])CCC1CC2C(O)c1ccnc2ccc(OC)cc12` (stereo not given), the compound was called inactive.

Take `C=CCc1cc(OC)c2c(c1)OCO2`: the outcome is “inactive [setting not given]”.

Consider `COc1cc(C2c3cc4c(cc3C(O)C3COC(=O)C23)OCO4)cc(OC)c1O` (stereo not given), for which the outcome was inactive.

With `C=C(C)[C@H]1CCC(C)=C[C@@H]1c1c(O)cc(CCCCC)c(C(=O)O)c1O`, the result was inactive.

Turning to `C=C[C@H]1CN2CC[C@H]1C[C@@H]2[C@@H](O)c1ccnc2ccccc12`, the call was inactive.

As for `CC1(C)OC1COc1c2occc2cc2ccc(=O)oc12` (stereo not given), the call was inactive.

Regarding `C[C@@]1(CO)[C@H](O)CC[C@@]2(C)[C@H]1CC[C@H]1C[C@@H]3C[C@@]12CC[C@]3(O)CO`, the outcome is “inactive [setting not given]”.

Regarding `C[C@]12CC[C@H](O[C@@H]3O[C@H](CO)[C@@H](O)[C@H](O)[C@H]3O)CC1CC[C@@H]1C2CC[C@]2(C)[C@@H](C3=CC(=O)OC3)CC[C@]12O` (stereo not given in full), the compound was classed as inactive.
